Measured values: PubChem BioAssay AID2314 (National Center for Advancing Translational Sciences (NCATS), 2010)
“And” between values parts separate entries of the source, which are not always exact repeats. Equal values may be shown once. Out of some 300,000 compounds screened, about 37,000 (12%) were called active. The full list was thinned out, with actives kept by preference. Unmarked numbers belong to inactive results. Cut-off read from the data, not from the text of the source: active = max response mostly above about 13% (no sharp cut-off); inactive = mostly below about 14%.

assay: Cycloheximide Counterscreen for Small Molecule Inhibitors of Shiga Toxin; settings: cell reporter, cycloheximide protein synthesis inhibition counterscreen; active compounds read high; note: read at 38.3 µM for the half of the compounds with a filed dose; 0% is about no effect

Point of comparison: CC(=O)N1Cc2ccccc2CC1C(=O)O (stereo not drawn), max response -1.38%. Against it:
- Cc1cc(/C=N/NC(=O)CC2(C)OCCO2)c(C)n1-c1ccc(Cl)c(Cl)c1 — lower, -1.92%
- COc1ccc(-c2noc(CNC(=O)C(C)Oc3ccccc3)n2)cc1 (stereo not drawn) — higher, 0.411%
- Cc1ccc(-c2nc(CS(=O)(=O)CC(=O)NCc3ccc4c(c3)OCO4)c(C)o2)cc1 — lower, -6.73%
- CC(=O)N1CCSc2ccc(S(=O)(=O)N3CCC(C)CC3)cc21 — higher, 11.3%
- Cc1nc(/N=C(\N)NC(=O)NC2CCCCC2)nc2ccccc12 — higher, 8.1%
- COc1ccc2nc(C)cc(Nc3cccc(C(=O)O)c3)c2c1 — lower, -4.02%
- NC(=O)c1cc(S(=O)(=O)N2CCCC2)ccc1OCc1ccc(F)cc1 — higher, 8.59%
- COc1ccc(CCNc2nc(C)cc(C)n2)cc1OC — lower, -4.51%
- CCOC(=O)c1sc(=NC(=O)c2ccc(Br)cc2)n(C)c1C — higher, 7.25%
- CCOC(=O)c1c(NC(=S)NC(=O)/C=C/c2cccs2)sc(C)c1C — higher, -0.873%
- Cc1cccc2[nH]c(CN(C)C(=O)C3CCC(=O)N(CCc4ccccc4)C3)nc12 (stereo not drawn) — lower, -2.09%
- CC1CCN(S(=O)(=O)c2ccc(NC(=O)C3CC(=O)N(c4ccccc4)C3)cc2)CC1 (stereo not drawn) — lower, -2.49%
- COC(=O)c1cc(S(=O)(=O)NCC2CCN(Cc3ccc(Cl)cc3)CC2)cn1C — lower, -2.79%
- Cc1cc(NC(=O)Nc2c[nH]c(=O)[nH]c2=O)ccc1Br — higher, 9%
- COC(=O)c1cccc(NS(C)(=O)=O)c1 — lower, -1.63%
- CCN(CC)CCNC(=O)CCCCCn1c(=O)[nH]c2cc(C(=O)OC)ccc2c1=O — lower, -5.11%
- CC(C)(C)c1cc(C(=O)NN)n(Cc2ccc(Cl)cc2Cl)n1 — lower, -2.75%
- N=c1n(Cc2ccc(Cl)cc2)c2ccccc2n1CC(O)c1ccco1 (stereo not drawn) — lower, -4.56%
- C=C(C)CNC(=S)/N=c1\scc(C)n1CC — higher, 10.1%
- O=C(CSc1cccc2cccnc12)N/N=C/c1cccnc1 — higher, 31.6%
- Cc1ccc(NC(=O)CSc2cccc3cccnc23)c(C)c1 — higher, 21%
- COc1ccc(CCN2CC(C(=O)NCCN3CCNC3=O)CCC2=O)cc1 (stereo not drawn) — higher, 7.2%
- COc1cc(C(=O)OC(C)C(=O)NCC2CCCCC2)cc(NC(=O)c2ccco2)c1OC (stereo not drawn) — lower, -2.06%
- COc1ccc(C[C@H]2CN3C(=NC[C@H]3C)N2CCNC(=O)CCC2CCCCC2)cc1 — higher, 5.31%
- CCc1nn(CCCC(=O)Nc2ccc(C)cc2C)c(=O)c2cc3occc3n12 — higher, 0.647%
- Cc1ccc(Nc2nc(C)cc(C)c2C(N)=O)cc1 — lower, -4.97%
- Cc1ccc(NC(=O)Nc2nnc(-c3ccncc3)s2)cc1 — lower, -1.9%
- Cc1cccc(OCC(O)CN2CCN(CCN3C(=O)c4cccc5cccc(c45)C3=O)CC2)c1C (stereo not drawn) — lower, -8.1%
- COC(=O)CN1C(=O)[C@H]2[C@@H](C3CC3)N3C(=O)CN(Cc4ccc(-c5ccccc5)cc4)C(=O)[C@@]3(Cc3ccccc3)[C@H]2C1=O — lower, -3.99%
- Cc1ccc(NC(=S)N(CCCN2CCCC2)Cc2cccn2Cc2ccc(Cl)cc2)cc1 — lower, -7.32%
- Cc1cc(F)ccc1S(=O)(=O)N1CCCOC1CNC(=O)C(=O)NCCC1=CCCCC1 (stereo not drawn) — lower, -4.9%
- O=c1[nH]n(-c2ccc([N+](=O)[O-])cc2)c(=O)c2ccccc12 — lower, -2.65%
- CC1=NN(c2ccccc2)C(=O)C1C(=O)c1ccc([N+](=O)[O-])cc1 (stereo not drawn) — higher, 20.6%
- O=C(COc1nsnc1N1CCOCC1)Nc1ccccc1Cl — higher, 8.06%
- COc1ccc(NC(=O)CSc2nc3ccccc3c(=O)n2C)cc1 — lower, -4.03%
- COc1cc2ccccc2cc1C(=O)Nc1ccc(N2CCOCC2)cc1 — higher, 8.83%
- CCn1c(Cc2ccc(OC)cc2)nnc1SCC(=O)Nc1ccc(N2CCOCC2)cc1 — lower, -3.63%
- COc1ccc(NC(=O)COC(=O)c2ccc(NS(=O)(=O)/C=C/c3ccccc3)cc2)cc1 — higher, 0.764%
- Cc1cc(C(=O)NC2CCN(Cc3ccccc3)CC2)n[nH]1 — lower, -5.5%
- Clc1ccc(C[n+]2cc(-c3ccc(Cl)cc3)n3c2CCC3)cc1 — higher, 1.82%
- Cc1ccc(CN2CCCOCCS2(=O)=O)cc1 — higher, 0.911%
- CCO[C@@H]1OC(C(=O)NCc2nc3ccccc3[nH]2)=C[C@H](C2CCCCC2)[C@H]1CCCO — lower, -1.94%
- O=C(COc1ccccc1)NCCc1nc2ccccc2[nH]1 — lower, -4.17%
- CCc1cc2c(NC(Cc3ccccc3)C(=O)O)ncnc2s1 (stereo not drawn) — higher, 1.45%
- Cc1ccc(NC(=O)CC2C(=O)N(Cc3ccccc3)C(=S)N2NC(=O)c2cccc(F)c2)c(C)c1 (stereo not drawn) — lower, -8.81%
- Nc1nc(SCCOc2ccccc2)n[nH]1 — higher, 10.5%
- Cc1ccc(OCCCCc2c(C)n[nH]c2C)cc1 — higher, 7.68%
- CC(NCC(=O)Nc1cc(Cl)cc(Cl)c1)c1ccccc1 (stereo not drawn) — lower, -2.23%
- COc1cccc(CNC(=O)CCC2CCCN(Cc3ccc(OC(F)F)cc3)C2)c1 (stereo not drawn) — lower, -2.71%
- COc1ccc(OC)c(CNC(=O)Cn2nc(C)c3c(C)n(-c4ccc(C)cc4)nc3c2=O)c1 — higher, 2.16%
- CC(=O)Nc1cccc(NC(=O)CSc2nccn2Cc2ccc(F)cc2)c1 — higher, -0.128%
- COc1ccc(C(=O)Nc2ccc3nc(N4CCCCC4)cc(C)c3c2)cc1OC — lower, -1.84%
- COc1ccc(S(=O)(=O)Nc2ccc3c(c2)OCO3)cc1Cl — higher, 1.12%
- COc1cccc(OC)c1C(=O)Nc1ccc2c(c1)n(C)c(=O)n2C — higher, -0.414%
- COc1cc(C(=O)NCC2(c3ccccc3)CCCC2)ccc1OC(C)C — lower, -3%
- COc1ccc(-c2cc(C(F)(F)F)nc(SCC(=O)Nc3ccc4c(c3)OCO4)n2)cc1OC — higher, 0.778%
- Cn1c(=O)n(C)c2cc(C(=O)Nc3ccc(Br)cc3)ccc21 — higher, 5.85%
- O=C(Cc1ccccc1)Nc1c(C(=O)N2CCCCCC2)cnn1-c1ccccc1 — lower, -1.98%
- COc1ccc2c(c1)CCc1cn3ncc(C#N)c3nc1-2 — lower, -3.03%
- CCCCn1nc(C(=O)N2CCc3ccccc32)c2ccccc2c1=O — higher, 1.07%
- Cc1nc(N=C(N)N)nc2c(C)cccc12 — higher, 3.71%
- CCOC(=O)C(C)n1cnc2scc(-c3ccc(C)c(C)c3)c2c1=O (stereo not drawn) — higher, -0.876%
- Cc1ccccc1OCC(=O)N(Cc1cccc(F)c1)C1CCS(=O)(=O)C1 (stereo not drawn) — lower, -13%
- Cc1cc2oc(=O)cc(-c3ccccc3)c2c(C)c1-c1ccc(OC(F)(F)F)cc1 — higher, 17.1%
- CN(C(=O)CCNC(=O)Cn1ccc2ccccc2c1=O)c1ccc(Br)cc1 — lower, -6.96%
- CCN(/N=C/c1ccc(N(C)C)cc1)c1nc2ccccc2[nH]1 — higher, 5.84%
- CNC(=O)c1ccsc1NC(=O)c1ccc(S(=O)(=O)N2CCc3ccccc32)cc1 — lower, -2.6%
- CCN(CC)CCCNC(=O)c1cc2c(=O)[nH]c3ccc(C)cc3c2s1 — higher, 0.225%
- COc1ccc(N2C(=O)CC(Sc3n[nH]c(-c4ccc(C)cc4)n3)C2=O)cc1 (stereo not drawn) — lower, -1.55%
- CN(C(=O)COC(=O)c1nc(Cl)ccc1Cl)C1CCS(=O)(=O)C1 (stereo not drawn) — higher, -1.17%
- COC(=O)c1c(-c2ccc(C)cc2)csc1N — higher, 9.52%
- O=C(c1ccc(S(=O)(=O)c2ccccc2)cc1)N1CCCCCC1 — higher, -1.02%
- CC1CCN(C(=O)c2ccc(CSc3ccc(Cl)cc3)cc2)CC1 — lower, -3.83%
- Cc1cccc(C)c1NC(=O)CSc1nc2c([nH]1)c(=O)n(C)c(=O)n2C — lower, -6.42%
- CC1=C(C(=O)OCC2CCCCC2)C(c2ccc(F)cc2)NC(=O)N1 (stereo not drawn) — lower, -1.88%

In the case of COc1ccc2nc(/N=C(\N)NC(=O)Nc3ccccc3)nc(C)c2c1, the max response is reported as 21.4% (active).
With CCOC(=O)c1sc(=NC(=O)/C=C/c2cccs2)n(C)c1C the max response was 45% (active).
For COC(=O)c1ccc2c(C(C)(C)O)c(C(C)(C)O)[nH]c2c1, the max response was 14.2% (active).
For CC(=O)/C(=N\Nc1ccc(Cl)cc1Cl)Sc1cccc2cccnc12, the max response was 19.1% (active).
In the case of Cc1ccc(Nc2nc(Cl)c(C=O)s2)cc1, the max response is reported as 46% (active).
For O=C1CC(c2ccccc2)=NN1c1ccc([N+](=O)[O-])cc1, the max response was 17.2% (active).
For Cc1ccc(CNC(=O)C2(C(F)(F)F)C/C(=C\Cc3ccccc3)CCCO2)o1 (stereo not drawn), the max response was -3.33% and -3.22%.
With COc1cccc(/C=C(/CC(=O)Nc2ccc(N3CCOCC3)cc2)c2nc3ccccc3s2)c1 the max response was 50.5% (active).
For COc1ccc(/C=C(/CC(=O)Nc2ccc(C)cc2)c2nc3ccccc3s2)cc1, the max response was 21.2% (active).
With O=C(OCc1nc2ccccc2[nH]1)C1CCCCC1 the max response was 16.3% (active).
For CCCOc1ccc(-c2nc(N)n[nH]2)cc1, the max response was 27.8% (active).
In the case of COc1ccc(C(=O)Nc2ccc(C3(C#N)CCCC3)cc2)cc1OC, the max response is reported as 20.7% (active).
With Cn1c(=O)n(C)c2cc(C(=O)Nc3ccc4c(c3)OCO4)ccc21 the max response was 21.7% (active).
For COc1ccc(C(=O)Nc2ccc3c(c2)OCO3)cc1OC, the max response was 57.2% (active).
For COc1ccc(C2=NN(c3nc4ccccc4s3)C(=O)C2)cc1, the max response was 25.8% (active).
For Nc1scc(-c2ccncc2)c1Cl, the max response was 26% (active).
For O=C(c1ccc(CSc2ccccc2)cc1)N1CCCCCC1, the max response was 66.2% (active).
